Experimental data taken from PubChem BioAssay (Tox21).
Inconclusive results are not listed. Activity calls are given as the source filed them. Unless noted, the call rests on the fitted dose curve; in most records, active means well fitted curve in the direction sought with a large enough effect in the repeat runs; inconclusive means weak or mixed curves; inactive means no such curve, though single readings can be large; an effect the other way counts as inactive or inconclusive.

Tests used:
[1] = qHTS assay to identify small molecule agonists of H2AX (AID 1224845; active means well fitted activation curve with a large enough effect in the signal ratio in the repeat runs, not every such curve was filed as active; the % refers to the signal ratio)
Method in brief: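 Phospho-H2AX Ser139 measured by HTRF (ex 320 nm; em 665 and 620 nm) after 24 hr antibody incubation. Compounds, 15 concentrations, 0.76% DMSO, were applied to CHO-K1 cells for 3hr at 37C before lysis.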

[2] = qHTS assay to identify small molecule agonists of H2AX - cell viability counter screen (AID 1224847; calls by dose curve; further: nearly all actives have a fitted effect of over 30% in size; further: potency means the concentration at half of the fitted maximal effect)
Method in brief: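 Cells plated first: CHO-K1, 1000 per well in 10% FBS medium, incubated overnight at 37C. Then 15-point compound titration added (final DMSO 0.76%) for 3 hr. Finally CellTiter-Glo added and luminescence read.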

[3] = qHTS RealTime-Glo MT Cell Viability Assay in HepG2 cells - 24 hour (AID 1224867); further: nearly all actives have a fitted effect of over 50% in size; further: potency means the concentration at half of the fitted maximal effect
Method in brief: (§1)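 qHTS, HepG2, 600 cells/well, RealTime-Glo (NanoLuc + prosubstrate) added with cells; 5 h preincubation; DMSO compound addition; 37 C; luminescence at 0/8/16/24/32/40 h.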

[4] = qHTS RealTime-Glo MT Cell Viability Assay in HEK293 cells - 32 hour (AID 1224868); further: nearly all actives have a fitted effect of over 50% in size; further: potency means the concentration at half of the fitted maximal effect
Method in brief: (§2)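 Assay medium contained NanoLuc luciferase plus cell-permeant prosubstrate, added with HEK293 cells at 600 cells/well. After 5 h at 37 C/5% CO2 compounds were added; plates stayed at 37 C for 40 h with serial luminescence reads.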

[5] = A CellTox Green Cytotoxicity Assay to monitor cytotoxicity in HEK293 cells - 0 hour (AID 1224869); further: nearly all actives have a fitted effect of over 50% in size
Method in brief: (§3)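 Seeding of HEK293 cells together with cytotoxicity dye preceded a 5 h incubation at 37 C/5% CO2. Test compounds in DMSO were then added and fluorescence monitored across 40 h.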

[6] = qHTS RealTime-Glo MT Cell Viability Assay in HepG2 cells - 40 hour (AID 1224870); further: nearly all actives have a fitted effect of over 50% in size; further: potency means the concentration at half of the fitted maximal effect
Method in brief: (§4)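 Real-time viability: cells seeded at 600 per well together with NanoLuc and cell-permeant prosubstrate, compounds added after 5 h incubation. Luminescence tracked at 0, 8, 16, 24, 32 and 40 h of exposure.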

[7] = A CellTox Green Cytotoxicity Assay to monitor cytotoxicity in HEK293 cells - 40 hour (AID 1224871); further: nearly all actives have a fitted effect of over 45% in size; further: potency means the concentration at half of the fitted maximal effect
Method in brief: as §3

[8] = qHTS RealTime-Glo MT Cell Viability Assay in HepG2 cells - 8 hour (AID 1224873); further: nearly all actives have a fitted effect of over 55% in size
Method in brief: as §4

[9] = qHTS RealTime-Glo MT Cell Viability Assay in HEK293 cells - 40 hour (AID 1224874); conditions: RealTime-Glo luminescence; max response: hits give low values; further: nearly all actives have a fitted effect of over 50% in size; further: potency means the concentration at half of the fitted maximal effect
Method in brief: (§5)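 Tox21 screen in HEK293 using RealTime-Glo MT chemistry, with cells and reagent co-dispensed. Luminescence proportional to viable cell number was captured at intervals during 40 h compound exposure at 37 C.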

[10] = A CellTox Green Cytotoxicity Assay to monitor cytotoxicity in HEK293 cells - 24 hour (AID 1224875); further: nearly all actives have a fitted effect of over 45% in size
Method in brief: as §3

[11] = A CellTox Green Cytotoxicity Assay to monitor cytotoxicity in HepG2 cells - 16 hour (AID 1224876); further: nearly all actives have a fitted effect of over 45% in size; further: potency means the concentration at half of the fitted maximal effect
Method in brief: (§6)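 Nonlytic assay: viable cells exclude the dye, so fluorescence scales with cell death. HepG2 at 600 cells/well, compounds added after 5 h, signal read across 40 h.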

[12] = qHTS RealTime-Glo MT Cell Viability Assay in HepG2 cells - 32 hour (AID 1224877); further: nearly all actives have a fitted effect of over 55% in size; further: potency means the concentration at half of the fitted maximal effect
Method in brief: as §1

[13] = A CellTox Green Cytotoxicity Assay to monitor cytotoxicity in HepG2 cells - 40 hour (AID 1224879); further: nearly all actives have a fitted effect of over 40% in size; further: potency means the concentration at half of the fitted maximal effect
Method in brief: as §6

[14] = qHTS RealTime-Glo MT Cell Viability Assay in HEK293 cells - 0 hour (AID 1224880); further: top concentration of the series differs between compounds; nearly all actives have a fitted effect of over 45% in size
Method in brief: as §5

[15] = A CellTox Green Cytotoxicity Assay to monitor cytotoxicity in HEK293 cells - 32 hour (AID 1224881); further: nearly all actives have a fitted effect of over 40% in size; further: potency means the concentration at half of the fitted maximal effect
Method in brief: as §3

[16] = qHTS RealTime-Glo MT Cell Viability Assay in HEK293 cells - 16 hour (AID 1224872); further: nearly all actives have a fitted effect of over 50% in size; further: potency means the concentration at half of the fitted maximal effect
Method in brief: as §2

[17] = A CellTox Green Cytotoxicity Assay to monitor cytotoxicity in HepG2 cells - 24 hour (AID 1224878); further: nearly all actives have a fitted effect of over 45% in size; further: potency means the concentration at half of the fitted maximal effect
Method in brief: as §6

[18] = qHTS assay to identify small molecule antagonists of the estrogen related receptor (ERR) signaling pathway from Tox21 library (AID 1224848); further: nearly all actives have a fitted effect of over 50% in size; further: potency means the concentration at half of the fitted maximal effect
Method in brief: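 Antagonist-mode screen of the Tox21 10K library in an NTP-provided ERR reporter cell line; 18 h compound exposure at 37 C, luminescence measured with ONE-Glo.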

[19] = qHTS assay to identify small molecule agonists of the estrogen related receptor (ERR) signaling pathway from Tox21 library (AID 1224849; calls by dose curve; further: nearly all actives have a fitted effect of over 15% in size); conditions: ERR reporter cell line, ONE-Glo luciferase, 18 h; at 92.4 µM (top of the series) unless noted
Method in brief: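 Six hours post-seeding at 37 C/5% CO2, ERR cells receive DMSO-solubilised compounds; after 18 h at 37 C, ONE-Glo reagent is applied and luminescence recorded.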

[20] = qHTS assay to identify small molecule agonists of the hypoxia (HIF-1) signaling pathway (AID 1224846; active means well fitted activation curve with a large enough effect in the signal ratio in the repeat runs, not every such curve was filed as active; the % refers to the signal ratio)
Method in brief: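 Hypoxia-pathway activation was scored as increased beta-lactamase from an HRE-controlled reporter in ME-180 cells; plated at 2,000 cells per well with 0.5% dialyzed FBS, they were exposed 17 hrs to compounds and then given CCF4-AM.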
On the % scale 0 is the no-effect control and ±100 the full control effect.

CC(C)(C)NCC(O)COc1cccc2c1C[C@H](O)[C@H](O)C2 (stereo partly drawn)
inactive: Potency [1] | Potency [2] | Potency [3] | Potency [4] | Potency [5] | Potency [6] | Potency [7] | Potency [8] | max response [9] 4.53% | Potency [10] | Potency [11] | Potency [12] | Potency [13] | Potency [14] | Potency [15]

COc1ccc(-c2cc(=S)ss2)cc1
inactive: Potency [1] | Potency [2] | Potency [3] | Potency [5] | Potency [6] | Potency [7] | Potency [16] | Potency [8] | Potency [10] | Potency [11] | Potency [17] | Potency [13] | Potency [14] | Potency [15]

CC(O)Cn1cnc2c1c(=O)n(C)c(=O)n2C (stereo not drawn)
inactive: Potency [1] | Potency [2] | Potency [18] | activity change, positive = activation [19] 0.481% [at 42.5 µM] | Potency [3] | Potency [4] | Potency [5] | Potency [6] | Potency [7] | Potency [16] | Potency [8] | max response [9] 5.1% | Potency [10] | Potency [11] | Potency [12] | Potency [13] | Potency [14] | Potency [15]

CCSC(=O)N(CC)CC
inactive: Potency [1] | outcome [20] | Potency [3] | Potency [4] | Potency [5] | Potency [6] | Potency [7] | Potency [16] | Potency [8] | max response [9] 0.524% | Potency [10] | Potency [11] | Potency [12] | Potency [17] | Potency [13] | Potency [14] | Potency [15]

CO[C@@H]1[C@@H](OC)[C@H](C)[C@@](O)(CC(=O)O)O[C@H]1[C@H](C)[C@H]1O[C@@]2(CC[C@@](C)([C@H]3CC[C@@](C)([C@@H]4O[C@@H]([C@H]5O[C@](C)(O)[C@H](C)C[C@@H]5C)C[C@@H]4OC4C[C@H](OC)[C@@H](OC)[C@H](C)O4)O3)O2)C[C@H](O)[C@H]1C (stereo partly drawn)
active: Potency [3] 5.35 µM | Potency [4] 3.01 µM | Potency [6] 6.01 µM | Potency [16] 5.35 µM | Potency [9] 2.39 µM | Potency [12] 5.35 µM | Potency [17] 12 µM | Potency [13] 6.74 µM
inactive: Potency [1] | Potency [5] | Potency [10] | Potency [14]

CCOC(=O)Oc1ccc(CCNC(=O)[C@H](CCSC)NC(C)=O)cc1OC(=O)OCC
inactive: outcome [20] | Potency [2] | Potency [3] | Potency [4] | Potency [5] | Potency [6] | Potency [16] | Potency [8] | max response [9] 14.4% | Potency [10] | Potency [11] | Potency [14] | Potency [15]

Cc1ccc2nc(N)[nH]c(=O)c2c1Sc1ccncc1
inactive: outcome [20] | Potency [2] | activity change, positive = activation [19] -24.3% [at 42.5 µM] | Potency [6] | Potency [7] | Potency [16] | Potency [10] | Potency [11] | Potency [12] | Potency [17] | Potency [13] | Potency [14] | Potency [15]

COc1cc(OC)c2ccc(=O)oc2c1
inactive: outcome [20] | Potency [2] | Potency [3] | Potency [4] | Potency [6] | Potency [7] | Potency [16] | Potency [8] | max response [9] -23.1% | Potency [11] | Potency [12] | Potency [17] | Potency [13] | Potency [14] | Potency [15]

CC(C)COC(=O)c1ccc(O)cc1
inactive: outcome [20] | Potency [2] | Potency [3] | Potency [5] | Potency [6] | Potency [8] | Potency [11] | Potency [12] | Potency [14]

CCN(Cc1cccc(S(=O)(=O)O)c1)c1ccc(C(=C2C=CC(=[N+](CC)Cc3cccc(S(=O)(=O)O)c3)C=C2)c2ccccc2S(=O)(=O)[O-])cc1
inactive: outcome [20] | activity change, positive = activation [19] -48.9% [at 42.5 µM] | Potency [3] | Potency [4] | Potency [5] | Potency [6] | Potency [7] | Potency [16] | Potency [8] | max response [9] -0.266% | Potency [10] | Potency [11] | Potency [17] | Potency [13] | Potency [14] | Potency [15]
active: Potency [2] 25.4 µM | Potency [18] 15.4 µM

CC(=O)OCCC(C)CC(C)(C)C (stereo not drawn)
inactive: outcome [20] | Potency [2] | Potency [18] | activity change, positive = activation [19] 4.15% | Potency [3] | Potency [5] | Potency [6] | Potency [16] | Potency [8] | Potency [10] | Potency [11] | Potency [17] | Potency [14] | Potency [15]

CCN(Cc1cccc(S(=O)(=O)O)c1)c1ccc(C(=C2C=CC(=[N+](CC)Cc3cccc(S(=O)(=O)O)c3)C=C2)c2ccc(O)cc2S(=O)(=O)[O-])cc1
active: Potency [2] 19.4 µM | Potency [18] 16.6 µM
inactive: outcome [20] | activity change, positive = activation [19] -59.2% [at 42.5 µM] | Potency [3] | Potency [4] | Potency [5] | Potency [6] | Potency [7] | Potency [16] | Potency [8] | max response [9] 8.88% | Potency [10] | Potency [11] | Potency [17] | Potency [13] | Potency [14] | Potency [15]

Oc1cccc2[nH]ccc12
inactive: outcome [20] | Potency [2] | Potency [3] | Potency [4] | Potency [5] | Potency [6] | Potency [7] | Potency [16] | Potency [8] | max response [9] 12.2% | Potency [10] | Potency [11] | Potency [12] | Potency [17] | Potency [13] | Potency [14] | Potency [15]

O=C(/C=C/c1ccc([N+](=O)[O-])cc1)c1ccccc1
inactive: Potency [2] | Potency [5] | Potency [8] | Potency [14]
active: Potency [4] 24.6 µM | Potency [7] 17.4 µM | Potency [16] 24.6 µM | Potency [9] 24.6 µM | Potency [11] 21.9 µM | Potency [17] 21.9 µM | Potency [15] 17.4 µM

COC(=O)C1=C(C)NC(C)=C(C(=O)OC(C)(C)CN(C)CCC(c2ccccc2)c2ccccc2)C1c1cccc([N+](=O)[O-])c1 (stereo not drawn)
inactive: Potency [2] | activity change, positive = activation [19] -45.4% [at 42.5 µM] | Potency [4] | Potency [5] | Potency [7] | Potency [16] | max response [9] -18% | Potency [10] | Potency [11] | Potency [17] | Potency [13] | Potency [14] | Potency [15]
active: Potency [18] 13.3 µM
